Rows were chosen to be rich in hits. Some 1% of all compounds tested hit in one or more screens of this group.
Luc counter = Counterscreen for Luciferase (Kinase-Glo TM) Inhibition | Luciferin 4-monooxygenase (Photuris pensylvanica), Q27757 | Kinase-Glo luciferase, ATP luminescence, 8 min | Potency, µM (highest dose often 38.3 µM), for inactives: at the highest dose activity change, negative = inhibition, usual class: inhibitors | 200,000 compounds, 0.28% hits; note: potency is the fitted concentration of half-maximal effect; % is set by controls: 0 for no effect and ±100 for the full control effect; nearly all actives have a fitted effect of over 60% in size
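Inhibition of Kinase-Glo luciferase light generation was assessed at 10 uM ATP in pH 7.2 imidazole buffer, with luminescence measured after eight minutes at ambient temperature.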
gsp antagonist = qHTS for Antagonists of gsp, the Etiologic Mutation Responsible for Fibrous Dysplasia/McCune-Albright Syndrome: qHTS. gsp-mutant cells, cAMP HTRF, 30 min. Potency, µM (highest dose often 76.9 µM), inactives show at the top dose activity change, negative = inhibition, hits mostly inhibitors. 340,000 compounds, 0.4% hits; calls by dose curve; cell line not stated here;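 note: intracellular cAMP measured with PDE inhibitor Ro 20-1724 present during compound exposure; potency is the fitted concentration of half-maximal effect; % is set by controls: 0 for no effect and ±100 for the full control effect; nearly all actives have a fitted effect of over 65% in size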
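G418-selected cells were plated in DMEM/10% FBS for 16-24 h at 37C, then treated with compounds plus the PDE inhibitor […] (300 uM solution added) for 30 min at 37C. Intracellular cAMP was measured by HTRF after 30 min lysis at room temperature.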
miR-21 reporter = qHTS Assay for Modulators of miRNAs and/orActivators of miR-21. HeLa miR-21 FLuc reporter, luciferase, 48 h. Potency, µM (top dose mostly 38.3 µM), without a hit: at the highest dose activity change, positive = activation, actives largely listed as activators. 340,000 tested, under 10 active;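 note: % of control where 0% means no effect; miR-21 action dims this reporter so a rising signal means less miR-21 action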
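Compounds were titrated across several concentrations (up to approximately 40 uM) and incubated 48 hours with HeLa miR-21-FLuc reporter cells (miR-21 target sequence downstream of FLuc, endogenous miR-21). Readout was firefly luciferase luminescence after lytic detection reagent.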
RXFP1 ag = qHTS Assay for Agonists of the Relaxin Receptor RXFP1; Relaxin receptor 1 (Homo sapiens), Q9HBX9; HEK293T-RXFP1 cAMP TR-FRET, 30 min; response scale: percent of porcine relaxin response, buffer zero; Potency, µM (doses to about 57.5 µM), for the others: top-dose activation, hits mostly activators; 370,000 compounds, 0.3% hits; AID 2676, 2010; note: potency is the fitted concentration of half-maximal effect; % is set by controls: 0 for no effect and ±100 for the full control effect; nearly all actives have a fitted effect of over 60% in size
Target sequence (Q9HBX9 whole entry, looked up): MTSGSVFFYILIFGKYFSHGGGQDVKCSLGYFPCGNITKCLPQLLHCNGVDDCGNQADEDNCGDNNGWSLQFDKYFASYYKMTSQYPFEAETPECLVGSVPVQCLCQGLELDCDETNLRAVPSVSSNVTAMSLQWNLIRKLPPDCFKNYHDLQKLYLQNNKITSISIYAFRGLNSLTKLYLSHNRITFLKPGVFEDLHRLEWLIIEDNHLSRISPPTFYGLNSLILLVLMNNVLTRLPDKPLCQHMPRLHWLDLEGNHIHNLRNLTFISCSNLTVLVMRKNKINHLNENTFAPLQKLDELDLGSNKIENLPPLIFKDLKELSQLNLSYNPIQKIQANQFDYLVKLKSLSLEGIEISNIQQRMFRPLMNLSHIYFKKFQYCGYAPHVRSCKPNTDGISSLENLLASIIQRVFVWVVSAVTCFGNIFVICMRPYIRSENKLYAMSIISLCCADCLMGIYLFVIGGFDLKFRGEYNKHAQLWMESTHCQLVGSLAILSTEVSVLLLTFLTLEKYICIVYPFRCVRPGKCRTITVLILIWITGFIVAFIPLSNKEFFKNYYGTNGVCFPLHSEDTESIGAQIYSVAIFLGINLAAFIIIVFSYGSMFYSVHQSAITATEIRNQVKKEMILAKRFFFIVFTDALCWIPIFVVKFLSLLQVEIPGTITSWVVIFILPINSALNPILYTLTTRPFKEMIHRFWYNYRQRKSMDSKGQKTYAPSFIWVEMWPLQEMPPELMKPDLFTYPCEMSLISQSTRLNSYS
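HEK293T cells stably expressing RXFP1 were pretreated with the PDE4 inhibitor Ro 20174, exposed to compounds for 30 min at 37C, lysed, and cAMP was read by TR-FRET. Data normalized to buffer (basal) and 29 nM porcine relaxin (100%).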
gsp agonist = qHTS for Agonist of gsp, the Etiologic Mutation Responsible for Fibrous Dysplasia/McCune-Albright Syndrome: qHTS; gsp mutant cells, cAMP HTRF, 30 min; Potency, µM (highest dose often 76.9 µM), for the others: at the highest dose activation (cAMP increase), hits mostly activators; 340,000 compounds, 0.13% hits; active = well fitted activation curve with a large enough effect; inconclusive = small, poorly fitted or top-dose-only effect, or another doubt; inactive = no such curve, though single readings can be large or run the other way; cell line not stated here;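 note: phosphodiesterase inhibitor Ro 20-1724 added with compounds to block cAMP breakdown; potency is the fitted concentration of half-maximal effect; nearly all actives have a fitted effect of over 60% in size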
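Cells stably selected in G418 were plated at 2000/well, grown 16-24 hr, then given compounds in DMSO with the PDE inhibitor […] (300 uM solution added) for 30 min at 37C; cAMP was read by HTRF.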
RXFP1 antag = qHTS Assay for Antagonists of the Relaxin Receptor RXFP1; Relaxin receptor 1 (Homo sapiens), Q9HBX9; HEK293-RXFP1, relaxin-stimulated cAMP HTRF, 30 min; stronger effect = lower value; activity change, negative = inhibition, % at 57.5 µM; 350,000 compounds, 0.59% hits; AID 1259400, 2018;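 active = activity change of -60% or lower, but not beyond a set lower limit; inconclusive = change between -60% and -40%, or beyond the set limit; inactive = change above -40%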; note: % is set by controls: 0 for no effect and ±100 for the full control effect
* = called active by the depositor; ? = inconclusive; / = no result given; ! = not active in a repeat; [ ] = remark or other dose. Unless noted, calls come from the whole dose curve; as a rule, active = well fitted curve in the direction sought with a large enough effect; inconclusive = small, poorly fitted or top-dose-only effect, or another doubt; inactive = no such curve, though single readings can be large; an effect the other way counts as inactive or inconclusive.

SMILES | Luc counter | gsp antagonist | miR-21 reporter | RXFP1 ag | gsp agonist | RXFP1 antag
O=C(CNC(=O)c1ccccc1)OCC(=O)c1cccs1 | / | -14% | 0% | 7% | -29% | 11
COc1cc(NS(=O)(=O)c2ccc(NC(C)=O)cc2)nc(OC)n1 | -3% | 2% | -2% | -2% | 0% | -1
CC(OC(=O)CCN=C1NS(=O)(=O)c2ccccc21)C(=O)Nc1ccc(N(C)C)cc1 (stereo not drawn) | / | 7.1µM* | / | -1% | -27% | /
O=C(NN=C1CCCC1)c1n[nH]c2c1CCC2 | ? | 5% | 2% | ? | 6%[15.4 µM] | -22
O=C1Cc2cc(Cl)ccc2N1 | / | / | / | / | / | 15
Cc1ccccc1OCc1nnc(SCC(=O)Nc2ccc3nc(SCC(=O)NC(C)(C)C)sc3c2)n1C | -3% | 32µM* | 6% | 1% | ? | -7
O=S(=O)(NCCc1csc2nc(-c3ccc(F)cc3)nn12)c1ccc(Oc2ccccc2)cc1 | / | / | 10% | -2% | / | -20
C[C@H]1CN([C@@H](C)CO)C(=O)c2cc(Br)cnc2O[C@H]1CN(C)C(=O)c1cnccn1 | / | / | / | / | 11µM* | 12
COc1cccc(CNC(=O)c2ccc3c(c2)nnn3C2CCCC2)c1 | / | / | -10% | 2% | / | /
COc1ccccc1-c1nnc(SC(C(=O)c2c[nH]c3ccccc23)c2ccccc2)n1C (stereo not drawn) | / | 35µM* | 22% | 0% | 5% | 2
CCOC(=O)c1oc2ccc(S(=O)(=O)n3nc(-c4ccccc4)cc3N)cc2c1C | 1% | 7.9µM* | 0% | 0% | -34% | /
CN1CCN(CCCN2c3ccccc3Sc3ccc(C(F)(F)F)cc32)CC1 | -2% | 18% | ? | 3% | ? | -65*!
Cn1c(SCn2nnc3ccccc3c2=O)nc2ccccc2c1=O | 1% | / | 0% | -2% | / | /
Cc1ccc(C)c(N(C(=O)c2snc(C(N)=O)c2N)C(C(=O)NCC2CCCO2)c2ccc(C)o2)c1 (stereo not drawn) | / | -15% | 21% | 1% | -6%[15.4 µM] | -87*
O=C(O)c1cc(-c2ccc(Br)s2)nc2ccccc12 | / | -13% | -24% | 2.8µM* | ? | -6
OC1(c2cccc(C(F)(F)F)c2)CCN(c2ncnc3c2[nH]c2ccc(F)cc23)CC1 | -4% | 25µM* | ? | 4% | -27% | -89*
Cc1cc(C=O)c(C)n1-c1ccc(NC2CCCC2)c([N+](=O)[O-])c1 | -3% | -12% | -1% | 0% | 1%[15.4 µM] | -65*
O=C(Nc1nc2ccccc2[nH]1)c1cccc(F)c1 | / | ? | 10% | 1% | ? | -38
Cc1ccc(-n2ncc3c(NCCCN4CCOCC4)ncnc32)cc1C | / | / | -59% | 7% | / | -19
C=C(C)C(=O)Oc1ccc(N=Nc2ccc(C)cc2)ccc1=O | / | -10% | / | / | -2%[15.4 µM] | -70*
Cc1nc(-c2ccc(OCC(C)C)c(C#N)c2)sc1C(=O)O | / | / | / | / | / | -38
O=C(c1cccs1)N(Cc1cccnc1)c1nc2ccc(F)cc2s1 | / | / | -1% | 1% | / | -8
C=CCN=c1scc(-c2ccco2)n1/N=C/c1ccc(O)c(O)c1O | / | -29% | -4% | 4% | 16%[15.4 µM] | ?
Nc1ncnc2c1ncn2[C@@H]1O[C@H](COP(=O)(O)O)[C@@H](O)[C@H]1O | / | 3% | 3% | ? | / | 16
O=C(NN=C1CCCC1)c1n[nH]c2c1CCCC2 | 13µM* | 11% | -12% | 0% | 27% | -9
SMILES | Luc counter | gsp antagonist | miR-21 reporter | RXFP1 ag | gsp agonist | RXFP1 antag
NC(=[SH+])N=N/C=C1/C=CC=CN1.O=S(=O)(O)O.[Fe] | 0%[7.66 µM] | / | / | / | / | /
CN(C)S(=O)(=O)c1ccc(C(=O)NCCS(=O)(=O)N2CCN(c3ccccc3)CC2)cc1 | / | / | -1% | 1% | / | -4
Cc1nn(-c2ccccc2)c2c1N(CCCC(=O)NC(C)c1ccccc1)C(=O)CS2 (stereo not drawn) | / | / | 8% | 0% | / | /
Cc1cc2nc(-c3ccc(OCc4ccccc4F)cc3)cc(C(F)(F)F)n2n1 | / | / | -7% | ? | / | /
O=C1Nc2ccc(Br)cc2/C1=C/C(=O)c1ccc2c(c1)OCO2 | / | 3% | 21% | 4% | 15% | -84*
Nc1ncnc2c1ncn2[C@@H]1O[C@H](COS(=O)(=O)O)[C@@H](O)[C@H]1O | / | 37% | / | 7.1µM* | / | /
COc1ccc(OCC(=O)N2CCN(c3nnc(-c4ccccc4)c4ccccc34)CC2)cc1 | -1% | 40µM* | 27% | 2% | 13% | 13
CC(NC(=O)CN(c1cccc(C(F)(F)F)c1)S(=O)(=O)c1ccc(Cl)c([N+](=O)[O-])c1)c1ccccc1 (stereo not drawn) | -2% | ? | ? | -1% | -11%[15.4 µM] | -82*
CN(C)CCOC1=Cc2ccccc2Sc2ccc(Cl)cc21 | / | / | / | / | / | -32
CCc1ccc(OCC(=O)N(Cc2ccc(C)cc2)Cc2ccco2)cc1 | / | / | 11% | 0% | / | -61*
COc1ccc(OC)c(S(=O)(=O)N2CCC(C(=O)Nc3ccc(C)c(C)c3)CC2)c1 | -3% | 28µM* | 28% | 0% | 9% | -1
CC(c1ccco1)N(C(=O)CSc1ccc(Br)cc1)c1ccccn1 (stereo not drawn) | 3% | 35µM* | 10% | -1% | -6% | -4
FC(F)(F)c1cc(-c2ccccc2)nc2cc(-c3ccccc3)nn12 | / | / | -13% | -1% | / | /
ClC(Cl)(c1nnnn1-c1ccccc1)c1nnnn1-c1ccccc1 | 1% | ? | ? | 1% | -5% | -91*
Cc1cccc(C)c1Nc1c(-c2ccccc2F)nc2cccc(C)n12 | / | / | 3% | 5% | / | -100*
c1ccc(-c2noc(-c3ccc4ccccc4c3)n2)nc1 | 10µM* | ? | ? | 1% | 6% | -16
Cc1ccc(-c2nnc(N3CCN(C(=O)COc4cccc(C)c4)CC3)c3ccccc23)cc1 | / | ? | 29% | -2% | 0%[15.4 µM] | -18
CCc1c(-c2ccccc2)nc2ccccc2c1C(=O)NCCc1ccccc1 | / | / | 5% | 1% | / | -37
CCN(CC)CC(O)Cn1c(C)c(-c2ccccc2)c2cc([N+](=O)[O-])ccc21 (stereo not drawn) | / | 15% | ? | 2% | 18% | -89*
